Screening data: PubChem, National Center for Advancing Translational Sciences (NCATS)
HCMV antiviral: qHTS Assay for inhibitors of the human cytomegalovirus (HCMV); HFF cells, HCMV-luciferase reporter, 72 h; active compounds read low; activity change, negative = inhibition, % at 57.5 µM; 4.5% of 410,000 active; AID 1259415, 2018; in the data active = activity change below about -60%; inconclusive = no clear call, values can overlap the other calls; inactive = above about -39%
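HFF cells seeded 16 h at 37C, treated with compounds, infected with luciferase-reporter HCMV at MOI 1 PFU/cell; luciferase read at 72 h post infection, normalized to buffer-only and Salinomycin controls.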
MARV entry inh: qHTS for inhibitors of binding or entry into cells for Marburg Virus. Marburg virus pseudotyped entry inhibition, cell reporter. Potency, µM (top dose mostly 37.8 µM), for the others: at the highest dose activity change, negative = inhibition, hits mostly inhibitors. 1.8% of 300,000 active. AID 540276, 2011; calls by dose curve; tested in HEK293 cells; also: potency is read from the fitted curve at half-maximal effect
LASV entry inh: qHTS for Inhibitors of binding or entry into cells for Lassa Virus; Lassa virus pseudotype entry inhibition, cell reporter; Potency, µM (highest dose often 37.9 µM), for the others: top-dose activity change, negative = inhibition, usual class: inhibitors; 1.2% of 300,000 active; AID 540256, 2011; calls by dose curve; tested in HEK293 cells; also: potency is read from the fitted curve at half-maximal effect; nearly all actives have a fitted effect of over 50% in size
VACV mCherry inh: qHTS for Stage-Specific Inhibitors of Vaccinia Orthopoxvirus: mCherry Reporter Primary qHTS. Vaccinia virus mCherry reporter infection, fluorescence. Potency, µM (doses to about 36.5 µM), inactives show at the highest dose activity change, negative = inhibition, most hits filed as inhibitors. AID 720579, 2013. 0.63% of 310,000 active; calls by dose curve; tested in A549 cells; also: potency is read from the fitted curve at half-maximal effect; nearly all actives have a fitted effect of over 35% in size
FMDV antiviral: High Throughput Screening for Foot and Mouth Disease Virus Antivirals | FMDV antiviral cell-based qHTS | Potency, µM (series often up to 57.9 µM), for inactives: at the top dose activity change, negative = inhibition, hits mostly inhibitors | 1.2% of 410,000 active | AID 1159524, 2015; calls by dose curve; tested in HEK293T cells; also: read-out not given here; potency is read from the fitted curve at half-maximal effect; nearly all actives have a fitted effect of over 45% in size
VACV Venus inh: qHTS for Stage-Specific Inhibitors of Vaccinia Orthopoxvirus: Venus Reporter Primary qHTS; 0.46% of 330,000 active; Potency, µM (series often up to 36.5 µM), without a hit: at the highest dose activity change, negative = inhibition, hits mostly inhibitors; Vaccinia virus Venus reporter expression, fluorescence; AID 720580, 2013; calls by dose curve; tested in A549 cells; also: potency is read from the fitted curve at half-maximal effect; nearly all actives have a fitted effect of over 30% in size
* hit, by the source's call; i = inactive; u = inconclusive; x = not tested or not shown; [ ] = dose if it differs, or a comment. Sampled rows, rich in hits. Any-hit rate of the full collection: about 6.5%. % is scaled to controls: 0 for no effect and ±100 for the full control effect.

SMILES | HCMV antiviral | MARV entry inh | LASV entry inh | VACV mCherry inh | FMDV antiviral | VACV Venus inh
Cn1c(/C=C/c2ccc([N+](=O)[O-])o2)nc2ccccc2c1=O | x | u | 2.8µM* | 4.5µM* | 25µM* | u
Cc1nc2ccc3nc(NC(=O)c4ccc(S(=O)(=O)N5CCOCC5)cc4)sc3c2s1 | 9 | -12% | 14%[14.3 µM] | -8% | 12% | -4%
COc1ccc(Cn2c(C(=O)O)c(CNCCc3ccccc3Cl)c3ccc(C)cc32)cc1 | -105* | x | -27%[46.1 µM] | u | -54% | u
NC(Cc1ccc(C(F)(F)F)cc1)c1csc(NC(=O)Nc2ccccc2Oc2ccccc2)n1 (stereo not given) | -102* | x | x | -19% | 0% | u
COc1cccc(C(C)NC(=O)Nc2ccccc2Cl)c1 (stereo not given) | -64* | -25% | u | x | -13% | x
COc1ccccc1N1CCN(C(c2cc3ccc(C)cc3[nH]c2=O)c2nnnn2C2CCCC2)CC1 (stereo not given) | 7 | 13µM* | -9% | x | 3% | x
C=C(C(=O)c1ccccc1)C(CC(=O)c1ccccc1)c1ccccc1 (stereo not given) | -101* | u | 10µM* | 13µM* | 18µM* | u
CCN1CCc2c(sc(NC(=O)c3ccc(S(=O)(=O)N4CC(C)OC(C)C4)cc3)c2C(N)=O)C1 (stereo not given) | -23 | x | x | x | -6% | x
C[C@@H]1CC[C@H]2C(=O)O[C@H](CN=[N+]=[N-])CN2[C@@H]1c1ccc(Br)cc1 | x | 1%[14.2 µM] | x | x | x | x
O=C(NCC1=C(Cl)CCCC1)C1CNCCC1C(F)(F)F (stereo not given) | x | -19% | x | x | x | x
CN(C)c1ccc(C=C2C(=O)c3ccccc3C2=O)cc1 | x | x | x | 34% | x | -4%
Clc1ccc(COc2cccc(CNCc3ccncc3)c2)cc1 | -75* | 0%[46.1 µM] | u | -20% | u | -22%
C/C(=N\NC(=O)c1cc2ccccc2cc1O)c1cc2ccccc2o1 | 0 | u | -45% | -24% | -25% | -14%
Cn1ncc(Cl)c1C(=O)N1CCN(c2ccccc2)CC1 | -8 | x | x | x | -5% | x
CN(Cc1ccccc1)C(=O)Nc1ccc2c(c1)N(C)C(=O)c1ccccc1S2 | -33 | 10µM* | u | -17% | 0% | -7%
CCc1ccccc1NS(=O)(=O)c1ccc(OC)c2ncccc12 | u | x | u | -10% | 7% | -6%
CC(C)NC(=S)NC(=O)/C=C/c1ccc(F)cc1 | -76* | u | -9% | -6% | -5% | -10%
c1csc(CNc2ccc3c(c2)OCCO3)c1 | -86* | 1µM* | u | -23% | u | -15%
CN1CCN(c2ccnc(-c3ccoc3)n2)CC1 | x | x | x | x | -7% | x
C[N+]1(CC(=O)c2c3ccccc3cc3ccccc23)CCOCC1 | x | x | x | 13% | x | -7%
COc1ccc(Nc2cc(C(=O)NCCCN(C)Cc3ccccc3)c3ccccc3n2)c(OC)c1 | -26 | x | u | -15% | -16% | -6%
Nc1nc(CCl)nc(Nc2ccccc2)n1 | -91* | x | x | x | 38% | x
CN1CCN(c2ncc3nc(-c4cc(F)cc(F)c4)c(=O)n(CCC#N)c3n2)CC1 | x | x | x | x | -24% | x
CN1CCCN(C(=O)/C=C/c2ccc(Cl)cc2Cl)CC1 | -62* | x | x | i | -3% | -9%
Cc1ccc(C(=O)c2c3ccc(C(F)(F)F)cc3[n+]([O-])n2CCCN)cc1 | -2 | x | x | u | -13% | u
SMILES | HCMV antiviral | MARV entry inh | LASV entry inh | VACV mCherry inh | FMDV antiviral | VACV Venus inh
CCOc1ccc(-n2c(C)c(C(=O)O)c3cc(OC)ccc32)cc1 | u | 6.3µM* | u | i | -2% | -7%
CCN(CC)CCCN=Cc1c(O)n(Cc2ccccc2)c(=O)c2ccccc12 | 45 | u | u | x | 3% | u
O=C(NC(=S)Nc1ccc(F)cc1)c1ccc2c(c1)OCCO2 | -34 | u | 13µM* | x | 0% | x
COCCCn1c(=N)c(C(=O)NCc2ccco2)cc2c(=O)n3ccccc3nc21 | -13 | 2.5µM* | 6%[46.1 µM] | 7% | -15% | 4%
Cc1ccccc1Oc1nc2c(c(=O)n(C)c(=O)n2C)n1C | -25 | 11% | 13% | -12% | 9% | -9%
CCCCCc1cc(=O)oc2c(C(CCN(CC)CC)c3ccc(N(C)C)cc3)c(OC)cc(OC)c12 (stereo not given) | -75* | x | x | -29% | -10% | u
CCNCCC(CCC(C)C)c1ccc2c(c1)OCO2 (stereo not given) | 45 | 8.9µM* | -7%[46.1 µM] | u | -5% | -17%
COc1ccc(/C=N/NC(=O)CC#N)cc1Oc1nc(Cl)ncc1F | -19 | x | x | x | -21% | x
COc1ccccc1C(=O)Nc1ccc(Cc2ccncc2)cc1 | -3 | -32% | -2% | -6% | -17% | -13%
